Results reported in ChEMBL document CHEMBL4888484, “Replenishing the malaria drug discovery pipeline: Screening and hit evaluation of the MMV Hit Generation Library 1 (HGL1) against asexual blood stage Plasmodium falciparum ,using a nano luciferase reporter read-out” (2022).
Out of some 4,800 compounds screened, about 420 (8.8%) showed an effect of 50% or more. What follows is part of a selection rich in strong results, with near analogues and random picks from the rest.

system: Plasmodium falciparum; test: Confirmatory screen in NF54 nanoGlo assay, in single point, at 2uM, 72h; format: functional, Erythrocyte; conditions: timepoint 72 hour

Structure (SMILES) | % Inhibition
O=C(Nc1ccncc1)c1ccc2ccccc2n1 | 0%
COC(=O)c1ncn2c1C(=O)N(Cc1ccccc1OC)[C@](C)(C(=O)NC1CCCCC1)C2 | 0%
Cc1nccn1-c1cc(CNC(=O)[C@H]2CCCN(S(=O)(=O)c3cccs3)C2)ccn1 | 2%
CN(CC#N)C(=O)c1ccc(Br)cc1Br | -12%
COc1ccc(F)cc1S(=O)(=O)N1CCc2noc(N)c2C1 | 68%
O[C@@H](Cc1ccc2ccccc2n1)c1ccccc1 | -5%
CCCCCNC(=O)NCc1ncoc1C | -1%
C=CCCCNc1ccc(C(N)=O)c(F)c1 | -1%
CC[C@@H](CCNS(=O)(=O)c1cn(C(F)F)nc1C)n1ccc(C(F)(F)F)n1 | -8%
O=C(CN1C[C@@H](c2ccccc2)Oc2ccccc2C1=O)Nc1ccccc1 | -16%
COc1cccc([C@H]2CC(=O)Nc3c2cnn3C)c1 | -8%
O=C(O)c1cc(N2CCC(Cc3ccccc3)CC2)ccc1NC(=O)C1CCC1 | -14%
C#CCOCC(O)CN(Cc1c(-c2ccccc2)noc1N1CCC(C)CC1)CC1CCCO1 (stereo not given) | -17%
CCc1ccc([C@H]2NCCc3[nH]cnc32)nc1 | 29%
O=C(Cn1cnc2ccc(Cl)cc2c1=O)NCc1ccc2c(c1)OCO2 | -5%
N#CC1CCC(Nc2cnn(-c3ccncc3)c2)CC1 (stereo not given) | 5%
COc1cccc(Cn2nccc2NC(=O)C2CCOCC2)c1OC | -3%
Cc1ccc(C)n1-c1ccc(Cl)c(C(=O)NC[C@H]2COCCO2)c1 | -4%
CCn1cc(-c2cc(C(F)(F)F)nc(N3CCCC3)n2)cn1 | 4%
Cc1nn(CCC(=O)NC2CCCC2)cc1Br | -10%
Cc1nn(C)c(NC(=O)c2ccc(C(C)(C)C)cc2)c1C1=CCCCC1 | 15%
COc1ccc(-c2nnc(COc3ccc(-c4ccccc4)cc3)s2)cc1 | -7%
NS(=O)(=O)c1ccc(CCNc2nc(-c3ccccc3)nc3ccccc23)cc1 | -2%
Cc1nn2c(C(F)F)cc(-c3ccc4c(c3)OCO4)nc2c1Cl | -5%
COC(=O)c1ncn(CNC2(c3ccc(Cl)cc3)CCCC2)n1 | 6%

Structure (SMILES) | % Inhibition
CCn1cc(C#N)c(=O)c2cc(F)c(N3CCN(Cc4ccccc4)CC3)cc21 | 69%
Fc1ccccc1N1CCN(c2c3c(nc4nc(Cc5ccc(Cl)cc5)nn24)CCCC3)CC1 | -11%
CC1CC(Nc2ncnc3cc(Br)ccc23)CCN1C (stereo not given) | 96%
CN(CC(C)(CO)CO)C(=O)c1coc2ccccc12 | -3%
Cc1cccc2ncnc(N(C)[C@@H](C)Cc3ccc(O)cc3)c12 | 79%
O=C(CCc1nc(CN2CCN(S(=O)(=O)c3ccc(F)cc3)CC2)no1)N1CCCC1 | -4%
O=C1CCN(C(=O)C2(c3cccc(Cl)c3)CCCC2)CCN1 | 2%
O=C(Nc1ccc(N2CCOCC2)cc1)Nc1ccc(F)cc1F | 1%
COc1ccc2c(c1)OC13CCN(C)CC1C2C(C(=O)c1ccccc1OC)C(=O)N3 (stereo not given) | 57%
Cc1ccc(S(=O)(=O)Nc2c(S(=O)(=O)c3ccc(C)cc3)c3nc4ccccc4nc3n2CCC(C)C)cc1 | 98%
C1CCC(Nc2nc3nonc3nc2N2CCCCC2)CC1 | 1%
COCCN(CC1CN(Cc2ccsc2)CC1c1cccc(F)c1)C(=O)C(C)C (stereo not given) | 2%
COc1cccc(NC(=O)Cn2c(=O)n(C)c(=O)c3sc(N4CCCC4)nc32)c1 | 0%
COc1ccccc1C(=O)NC1=NN2C(=NC(c3ccc(Cl)cc3)=C[C@H]2c2ccc(Cl)cc2)N1 | 94%
COCCN1C(=O)C[C@H](Nc2ccc3c(c2)CCC3)C1=O | 1%
Cc1ccc(C(=O)N2CCC(N3C(=O)[C@H]4CCCN4C3=O)CC2)cc1 | -9%
COC(=O)CN(c1ccccc1)S(=O)(=O)c1ccc2nncn2c1 | -1%
COc1ccc(-c2c(C)nn3c(N4CCC(C(=O)NC5CC5)CC4)cc(C)nc23)cc1OC | 37%
Cc1ccc(-c2n[nH]c(NC(=O)Nc3ccc(F)c(S(=O)(=O)NC4CC4)c3)c2C)o1 | -9%
O=S(=O)(c1ccc(F)c(Cl)c1)N1CC[C@H](Oc2ccncc2Cl)C1 | 75%
CC(=O)c1cccc(NC(=O)Cn2c(=O)n(CCc3ccccc3)c(=O)c3ccccc32)c1 | 7%
COc1ccc(C(=O)Nc2nnc([C@H]3CC(=O)N(c4ccc(C)cc4)C3)o2)cc1OC | -16%
COc1ccc(N(C(=O)c2ccccc2)C2CC(C)N(C(=O)c3ccccc3)c3cc(OC)c(OC)cc32)cc1OC (stereo not given) | -1%
CN(C(=O)c1ccccc1Br)C(C)(C)C | -10%
C[C@@H](CC(=O)Nc1cncnc1-n1cccn1)c1ccccc1 | -3%

Structure (SMILES) | % Inhibition
COc1cc(OC)c(NC(=O)COc2ccccc2-c2nc3ccccc3s2)cc1Cl | 0%
O=S(=O)(Cc1cc(Cl)cc(Cl)c1)NCCCCn1ccnc1 | -6%
CC(=O)N(Cc1ccc2c(c1)OCO2)c1cccc(-c2nc3ccccc3o2)c1 | -1%
OC(CC(Nc1ccc(Cl)cc1)c1ccccc1)c1ccccc1 (stereo not given) | -8%
Cc1ccc(CNCCC2=CCCCC2)cc1 | -2%
c1nc2nc[nH]c(NC3CCCCC3)c-2n1 | 10%
CC(C)CS(=O)(=O)Nc1ccccc1C(N)=O | -5%
CC(C)N(CCCNC(=O)c1cnn2c3c(cnc12)CCCCCC3)Cc1ccccc1 | 0%
Oc1ccccc1CNc1cccc2cccnc12 | 98%
COc1cccc(-c2nc(C)c(C(=O)Nc3nc(C(C)C)n[nH]3)s2)c1 | 74%
Cc1cccc(CNC(=O)NC2CCOC2c2ccc(Cl)cc2)n1 (stereo not given) | -15%
Cc1cc(S(=O)(=O)NC[C@H]2CCCCN2)sc1C | -9%
COc1cccc(S(=O)(=O)N2CCC(OCCOCc3ccccc3)CC2)c1 | -3%
Cc1nc(C(=O)Nc2[nH]c(=O)ncc2F)c(-c2ccccc2)o1 | 85%
CC(C)CC(=O)N=c1nc(S)ss1 | -4%
Cc1ccc(NC(=O)c2c(C)nc3sc(C(=O)NCc4ccccc4)c(N)c3c2-c2cccs2)c(C)c1 | 2%
O=C(OCc1ccc(C(F)(F)F)nc1)c1ccc(C(F)(F)F)nc1 | 7%
CC1CC1NC(=O)C(NS(C)(=O)=O)C(C)(C)C (stereo not given) | 8%
N[C@H]1C[C@H](c2cc(NCCCc3cccnc3)nc(C3CC3)n2)C1 | 75%
CC1(C)C2CCC13CS(=O)(=O)N=C3C2 (stereo not given) | 3%
CCN(CC(C)(C)O)C(=O)C1CCCCCC1 | -9%
COCCCN1CC(=O)N[C@@H]2CN(C(=O)CCc3cccnc3)CC[C@@H]2OCc2cccc(c2)Oc2cc(ccc2OC)C1 | 14%
O=C(O)c1csc(-c2csc(CCN3C(=O)c4ccccc4C3=O)n2)n1 | 3%
COc1ccnc(N2CCc3nn(C(C)C)c(=O)cc3C2)n1 | -4%
CC1(C)CC[C@H](NC(=O)CCNc2ncccn2)c2ccccc21 | -8%

Structure (SMILES) | % Inhibition
Cc1c(-c2nn3c(Cc4ccc(Cl)cc4)nnc3s2)cnn1-c1ccccc1 | -16%
Cc1cccc(Nc2nc(-c3cnc(N4CCN(C)CC4)nc3C)cc(=O)[nH]2)c1 | -7%
CCn1nccc1CNc1cc(Cl)cc2c1OCC2 | -8%
Clc1cccc(N2CCN(Cc3nc(-c4ccco4)no3)CC2)c1 | -6%
CCN(C(=O)Cn1ncn2nc(-c3cccc4ccccc34)cc2c1=O)c1ccccc1 | 1%
Cc1cc(C)c(OC(=O)c2ccc(Cl)cc2Cl)c(CNC(=O)c2ccccc2)c1 | -16%
CCCN1CCC(NCc2ccc(-c3cccc(Cl)c3Cl)o2)CC1 | 65%
Cc1ccc(CC[C@H]2Nc3ccccc3C(c3ccccc3)(c3ccccc3)O2)o1 | 74%
C[C@H](NC(=O)c1cc(C2CC2)[nH]n1)c1nccs1 | -11%
COc1cc(NC(=O)c2cccc3c(Br)cccc23)ccc1NC(=O)c1ccccc1Cl | 0%
Cc1nn(C)c(C)c1-c1cc(C(=O)Nc2cc(F)ccc2F)c2c(C)nn(C)c2n1 | -5%
CCN1CC(=O)N[C@H]2CN(C(=O)CCn3ccnc3C)CC[C@@H]2OCc2cccc(c2)Oc2cc(OC(C)C)cc(c2)C1=O | 9%
CCN(c1ccc(C(=O)N(C)C2(C#N)CCC2)cc1)C(C)C | -3%
Fc1cccc(-n2nc(-c3ccccc3F)cc2-c2ccccc2F)c1 | -6%
COc1ccc(-c2nc(N)s[n+]2-c2ccccc2)cc1 | -2%
CC(=O)c1ccc(NC(=O)Cn2c(-c3ccccc3)nc(C)cc2=O)cc1 | 4%
Brc1cncnc1N1CCC[C@H](c2nnn[nH]2)C1 | -15%
Cc1ccc(Cc2nn3c(C4CCN(S(C)(=O)=O)CC4)nnc3s2)cc1C | -8%
C[C@H]1CCCN(S(=O)(=O)NCC(=O)Nc2ccccn2)C1 | -15%
CC(C)(C)OC(=O)Nc1cccc(N)n1 | 1%
CC[n+]1ccc(-c2ncc(-c3ccc(C(C)(C)C)cc3)o2)cc1 | 63%
Cc1ncc(CN(C)[C@@H](C)C(=O)Nc2ccc3c(c2)OC2(CCCCC2)O3)s1 | -4%
CN(C(=O)Cc1cc(Br)ccc1F)c1nncn1C | 9%
O=C(NC1CC1)c1nc(C(=O)N2CCN(c3ccccn3)CC2)cs1 | -1%
COCCN(CC1CN(Cc2ccccn2)CC1c1cccc(F)c1)C(=O)COC (stereo not given) | -3%
